Test results reported in PubChem BioAssay AID1159580 (chemical genetic matrix, 2015).
About 2,000 (36%) of roughly 5,500 compounds were called active. About 18% were inconclusive and are not listed. Cut-off read from the data, not from the text of the source: active = normalized growth mostly below about 0.91 (no sharp cut-off); inconclusive = no clear call, values can overlap the other calls; inactive = mostly above about 0.92. The list shows a part of the results.

Assay: chemical genetic growth profiling, strain panel (AID 1159580);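 note: tested at 20 µM; growth read once vehicle control cultures reached saturation at 30 °C; 1 = growth at the plate median or of vehicle wells; lower values mean less growth of the strain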
Conditions: S. cerevisiae deletion strains, growth OD

Measured: normalized growth

COC(=O)[C@H]1[C@H]2C[C@H]3c4[nH]c5ccccc5c4CCN3C[C@H]2CC[C@@H]1O
inactive: locus YAL013W, strain DEP1, active compounds read low 0.998 | locus YBR021W, strain FUR4, active compounds read low 1 | locus YBR229C, strain ROT2, active compounds read low 1.01 | locus YCL029C, strain bik1, active compounds read low 1 | locus YDL035C, strain GPR1, active compounds read low 1.01 | locus YDL074C, strain BRE1, active compounds read low 1.02 | locus YDL101C, strain DUN1, active compounds read low 1.01 | locus YDL134C, strain PPH21, active compounds read low 1.01 | locus YDL185W, strain tfp1, active compounds read low 1.01 | locus YDL192W, strain arf1, active compounds read low 1 | locus YDR101C, strain arx1, active compounds read low 1.01 | locus YDR150W, strain NUM1, active compounds read low 1.01 | locus YDR162C, strain NBP2, active compounds read low 1.01 | locus YDR318W, strain mcm21, active compounds read low 1 | locus YDR388W, active compounds read low 1 | locus YDR502C, strain sam2, active compounds read low 1.01 | locus YEL061C, strain CIN8, active compounds read low 1.01 | locus YER110C, active compounds read low 1 | locus YER155C, strain BEM2, active compounds read low 1.01 | locus YER167W, strain BCK2, active compounds read low 1.01 | locus YGL078C, strain dbp3, active compounds read low 1.01 | locus YGL086W, strain mad1, active compounds read low 1.01 | locus YGL248W, strain PDE1, active compounds read low 1.01 | locus YGR135W, strain pre9, active compounds read low 0.988 | locus YGR229C, strain SMI1, active compounds read low 1.01 | locus YGR252W, strain gcn5, active compounds read low 0.977 | locus YHR030C, strain SLT2, active compounds read low 1.01 | locus YHR079C, strain IRE1 (second series), active compounds read low 1 | locus YHR094C, strain hxt1, active compounds read low 1 | locus YHR129C, strain ARP1, active compounds read low 1.01 | locus YHR200W, strain rpn10, active compounds read low 1.01 | locus YIL066C, strain RNR3, active compounds read low 1.02 | locus YIL073C, strain SPO22, active compounds read low 1 | locus YIL125W, strain kgd1, active compounds read low 0.999 | locus YIR030C, strain dcg1, active compounds read low 0.999 | locus YJL095W, strain BCK1, active compounds read low 1.02 | locus YJL134W, strain LCB3, active compounds read low 1.01 | locus YJL168C, strain set2, active compounds read low 0.998 | locus YJL187C, strain SWE1 (second series), active compounds read low 1.03 | locus YJR043C, strain POL32, active compounds read low 1.02 | locus YKL009W, strain mrt4, active compounds read low 1 | locus YKL068W, active compounds read low 0.993 | locus YKL085W, strain MDH1 (second series), active compounds read low 1.01 | locus YKL085W, strain MDH1, active compounds read low 1.01 | locus YKL190W, strain CNB1, active compounds read low 1.01 | locus YKR001C, strain vps1, active compounds read low 1.02 | locus YLR039C, strain RIC1, active compounds read low 1.08 | locus YLR058C, strain SHM2, active compounds read low 1.02 | locus YLR102C, strain apc9, active compounds read low 1 | locus YLR262C, strain YPT6, active compounds read low 1.08 | locus YLR268W, strain sec22, active compounds read low 1 | locus YLR330W, strain CHS5, active compounds read low 1.01 | locus YLR342W, strain FKS1 (second series), active compounds read low 0.984 | locus YLR371W, strain rom2, active compounds read low 0.999 | locus YLR418C, strain cdc73, active compounds read low 0.985 | locus YML016C, strain PPZ1, active compounds read low 1.01 | locus YML032C, strain rad52, active compounds read low 0.998 | locus YML124C, strain tub3, active compounds read low 0.993 | locus YMR078C, strain ctf18, active compounds read low 1.01 | locus YMR223W, strain ubp8, active compounds read low 0.992 | locus YMR263W, strain SAP30, active compounds read low 1.01 | locus YMR307W, strain GAS1, active compounds read low 0.95 | locus YNL067W, strain RPL9B, active compounds read low 1.02 | locus YNL233W, strain BNI4, active compounds read low 1.02 | locus YNL250W, strain rad50, active compounds read low 1.02 | locus YNL271C, strain bni1, active compounds read low 1.01 | locus YNL298W, strain CLA4, active compounds read low 0.988 | locus YNL307C, strain MCK1, active compounds read low 1.01 | locus YNR052C, strain pop2, active compounds read low 0.998 | locus YOL012C, strain htz1 0.805 | locus YOL147C, strain pex11, active compounds read low 1.01 | locus YOR061W, strain CKA2, active compounds read low 1.01 | locus YOR069W, strain VPS5, active compounds read low 1.01 | locus YOR136W, strain idh2, active compounds read low 0.998 | locus YOR144C, strain elg1, active compounds read low 1 | locus YOR184W, strain ser1, active compounds read low 1.01 | locus YOR316C, strain cot1, active compounds read low 1.01 | locus YPL241C, strain CIN2, active compounds read low 1.01 | locus YPR119W, strain clb2, active compounds read low 1 | locus YPR141C, strain kar3, active compounds read low 0.992 | locus YPR163C, strain tif3, active compounds read low 1.01 | locus YPR167C, strain met16, active compounds read low 1 | strain wtn01, active compounds read low 1.01
